{"source": "PubChem BioAssay AID624255", "about": "(Broad Institute, 2012)", "note": "In all, about 77,000 compounds went through this assay and about 4,600 (6%) were called active. Not shown: some 1% with an inconclusive outcome. This excerpt belongs to a sample that is enriched for actives. A number with no mark means an inactive call.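 How the source made its calls: active means mean inhibition above about 93%, with at least 55% of replicates each passing it (limit read from the data, passing the limit was not always enough); inconclusive means only one of those two conditions holds; inactive means neither condition holds.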", "data": [{"test": "growth inhibition of T. cruzi in host fibroblasts – cell-based, beta-gal Tulahuen parasites, NIH3T3 host, luminescence, primary screen (AID 624255)", "details": "T. cruzi beta-gal in NIH3T3, GalScreen luminescence, 90 h; at 8.34 µM; stronger effect = higher value", "values": [{"smiles": "C[C@H](CO)N1C[C@H](C)[C@@H](CN(C)Cc2ccccc2)Oc2ccc(NC(=O)Nc3ccc4c(c3)OCO4)cc2C1=O", "inhibition": "8.73%"}, {"smiles": "C[C@H](CO)N1C[C@H](C)[C@@H](CN(C)S(=O)(=O)c2ccc(F)cc2)Oc2cc(C3=CCCC3)ccc2S1(=O)=O", "inhibition": "114% (active)"}, {"smiles": "C[C@@H]1CN([C@H](C)CO)S(=O)(=O)c2ccc(-c3ccncc3)cc2O[C@@H]1CN(C)C(=O)Nc1ccc(C(F)(F)F)cc1", "inhibition": "82.6%"}, {"smiles": "C[C@@H]1CN([C@H](C)CO)S(=O)(=O)c2ccc(C#CC(C)(C)O)cc2O[C@@H]1CN(C)Cc1ccccc1", "inhibition": "34.1%"}, {"smiles": "C[C@H](O)C#Cc1ccc([C@@H]2[C@@H](CO)N3CCCCN(C(=O)c4ccncc4)C[C@@H]23)cc1", "inhibition": "15.2%"}, {"smiles": "CC(C)CC#Cc1ccc2c(c1)O[C@H](CN(C)C(=O)c1cccnc1)[C@@H](C)CN([C@H](C)CO)S2(=O)=O", "inhibition": "78.2%"}, {"smiles": "O=C(C[C@@H]1CC[C@H]2[C@@H](COC[C@H](O)CN2C(=O)Nc2ccc(Cl)cc2)O1)NCC1CC1", "inhibition": "9.76%"}, {"smiles": "CCCN1C[C@@H](C)[C@@H](OC)CN(C)C(=O)c2ccc(NC(=O)Nc3cccc(F)c3)cc2OC[C@@H]1C", "inhibition": "9.75%"}, {"smiles": "C[C@H](CO)N1C[C@H](C)[C@H](CN(C)C)Oc2cc(C#CC3CC3)ccc2S1(=O)=O", "inhibition": "-175%"}, {"smiles": "C[C@H]1CN([C@@H](C)CO)C(=O)c2cc(C#Cc3ccccc3F)cnc2O[C@@H]1CN(C)C(=O)C1CC1", "inhibition": "-11.1%"}, {"smiles": "CCC(=O)Nc1ccc2c(c1)C(=O)N(C)[C@@H]1CC[C@@H](CC(=O)NCc3ccccc3Cl)O[C@H]1CO2", "inhibition": "5.11%"}, {"smiles": "O=C(C[C@@H]1CC[C@@H](NS(=O)(=O)c2ccccc2)[C@H](CO)O1)NCc1ccc(Cl)c(Cl)c1", "inhibition": "-48.5%"}, {"smiles": "Cn1cnc(CCNC(=O)C[C@H]2CC[C@@H]3[C@H](COC[C@@H](O)CN3C(=O)Nc3ccc(Cl)cc3)O2)c1", "inhibition": "33%"}, {"smiles": "C[C@@H]1CCCCO[C@@H](CN(C)Cc2ccc(C(=O)O)cc2)[C@H](C)CN([C@H](C)CO)C(=O)c2cc(NS(=O)(=O)c3cccs3)ccc2O1", "inhibition": "-101%"}, {"smiles": "CCS(=O)(=O)Nc1ccc2c(c1)C(=O)N(C)C[C@@H](OC)[C@@H](C)CN(C(=O)COC)[C@H](C)CO2", "inhibition": "-5.98%"}, {"smiles": "COc1ccc(S(=O)(=O)N(C)C[C@@H]2Oc3c(NC(=O)NC(C)C)cccc3C(=O)N([C@@H](C)CO)C[C@@H]2C)cc1", "inhibition": "11.6%"}, {"smiles": "COc1ccc(NC(=O)Nc2ccc3c(c2)C(=O)N([C@H](C)CO)C[C@@H](C)[C@H](CN(C)C(=O)Nc2ccc(C(F)(F)F)cc2)OCCCC[C@@H](C)O3)cc1", "inhibition": "121%"}, {"smiles": "Cc1ccc(S(=O)(=O)N2C[C@H](O)COC[C@H]3O[C@H](CC(=O)N[C@H]4CCN(Cc5ccccc5)C4)CC[C@@H]32)cc1", "inhibition": "-33.7%"}, {"smiles": "COc1ccc(C#Cc2ccc([C@H]3[C@@H](CO)N4CCCCN(S(=O)(=O)c5cn(C)cn5)C[C@H]34)cc2)cc1", "inhibition": "50.5%"}, {"smiles": "O=C(C1CCC1)N1C[C@@H]2[C@H](c3ccccc31)[C@H](CO)N2C(=O)c1ccccc1", "inhibition": "11.8%"}, {"smiles": "CO[C@@H](CN(C)S(=O)(=O)c1cccc(Cl)c1)[C@H](C)CN([C@H](C)CO)S(=O)(=O)c1cccc(Cl)c1", "inhibition": "71.5%"}, {"smiles": "COc1ccc(S(=O)(=O)N[C@H]2C=C[C@@H](CC(=O)O)O[C@@H]2CO)cc1", "inhibition": "8.59%"}, {"smiles": "O=C(Nc1cc(Cl)cc(Cl)c1)N[C@H]1CC[C@@H](CCNS(=O)(=O)c2cccc(F)c2)O[C@H]1CO", "inhibition": "117% (active)"}, {"smiles": "CN(C)C(=O)[C@@H]1[C@@H](CO)[C@@H]2Cn3c(cccc3=O)[C@@H]2N1C(=O)C1CCC1", "inhibition": "-8.64%"}, {"smiles": "O=C(C1CCC1)N1CCCCN2[C@H](C1)[C@@H](c1ccc(C#CC3CCCC3)cc1)[C@@H]2CO", "inhibition": "86.9%"}, {"smiles": "O=C(C[C@H]1CC[C@H]2[C@@H](COC[C@H](O)CN2S(=O)(=O)c2cccc(Cl)c2)O1)Nc1ccccc1", "inhibition": "11.3%"}, {"smiles": "C[C@@H]1CN([C@@H](C)CO)S(=O)(=O)c2ccc(C#CCC3CCCC3)cc2O[C@@H]1CN(C)C", "inhibition": "2.02%"}, {"smiles": "C[C@H](CO)N1C[C@H](C)[C@@H](CN(C)C(=O)Nc2ccnc(N3CCOCC3)c2)OCc2ccccc2-c2ccccc2C1=O", "inhibition": "113% (active)"}, {"smiles": "O=C(NC[C@@H]1[C@@H](c2ccccc2)[C@@H](CO)N1Cc1ccccn1)C1CCC1", "inhibition": "31.9%"}, {"smiles": "COCC(=O)Nc1ccc2c(c1)OC[C@@H](C)N(Cc1cocn1)C[C@@H](C)[C@@H](OC)CN(C)C2=O", "inhibition": "-2.18%"}, {"smiles": "Cc1ccc(S(=O)(=O)N(C)C[C@H]2OCCCC[C@H](C)Oc3ccc(NS(=O)(=O)c4c(C)noc4C)cc3C(=O)N([C@H](C)CO)C[C@@H]2C)cc1", "inhibition": "-43.8%"}, {"smiles": "C[C@H](CO)N1C[C@H](C)[C@H](CN(C)Cc2ccc(C(F)(F)F)cc2)OCCCC[C@H](C)Oc2ccc(NS(=O)(=O)c3ccc(Cl)cc3)cc2C1=O", "inhibition": "98.6% (active)"}, {"smiles": "C[C@@H]1CN([C@@H](C)CO)C(=O)c2cc(-c3cncnc3)cnc2O[C@H]1CN(C)C(=O)c1cccc(F)c1", "inhibition": "0.0585%"}, {"smiles": "O=C(Nc1ccccc1)N1CCCCN2[C@H](CO)[C@@H](c3ccc(C#Cc4ccccn4)cc3)[C@H]2C1", "inhibition": "108% (active)"}, {"smiles": "C[C@@H]1CN([C@@H](C)CO)S(=O)(=O)c2ccc(C#CCN(C)C)cc2O[C@H]1CN(C)C(=O)C1CC1", "inhibition": "94.7% (active)"}, {"smiles": "C[C@H](CO)N1C[C@H](C)[C@H](CN(C)C(=O)C2CCOCC2)Oc2ncc(C#Cc3ccccc3F)cc2C1=O", "inhibition": "-27.2%"}, {"smiles": "C[C@@H]1CN([C@@H](C)CO)C(=O)c2cc(NC(=O)CCCN(C)C)ccc2O[C@@H](C)CCCCO[C@@H]1CN(C)S(=O)(=O)c1ccc(Cl)cc1", "inhibition": "25.4%"}, {"smiles": "C[C@@H]1CN([C@H](C)CO)C(=O)c2cc(C#Cc3ccccn3)cnc2O[C@H]1CN(C)Cc1ccccc1", "inhibition": "120% (active)"}, {"smiles": "O=C(NC1CCC1)[C@H]1[C@H](CO)[C@H]2Cn3c(ccc(C4=CCCCC4)c3=O)[C@@H]1N2CC1CC1", "inhibition": "-4.56%"}, {"smiles": "C[C@H](CO)N1C[C@H](C)[C@@H](CN(C)C(=O)C2CCCCC2)Oc2cc(-c3ccccc3)ccc2S1(=O)=O", "inhibition": "103% (active)"}, {"smiles": "C[C@@H](O)C#Cc1ccc([C@H]2[C@@H](CO)N3CCCCN(CC4CC4)C[C@@H]23)cc1", "inhibition": "29.6%"}, {"smiles": "C[C@@H]1CCCCO[C@@H](CN(C)C(=O)NC2CCCCC2)[C@H](C)CN([C@@H](C)CO)C(=O)c2cc(NC(=O)Nc3ccc(F)cc3)ccc2O1", "inhibition": "54.3%"}, {"smiles": "CC(C)(C)[S@](=O)N1Cc2cc(C(=O)N3CCCCC3)nc(-c3cccc(-c4ccccc4F)c3)c2[C@@H]1CCO", "inhibition": "23.3%"}, {"smiles": "COc1ccc(S(=O)(=O)N(C)C[C@@H]2OCCCC[C@H](C)Oc3ccc(NC(=O)Nc4ccccc4)cc3C(=O)N([C@@H](C)CO)C[C@H]2C)cc1", "inhibition": "37.1%"}, {"smiles": "C/C=C/c1ccc([C@@H]2[C@@H](CN(C)C(C)=O)N(C(=O)C3CC3)[C@H]2CO)cc1", "inhibition": "-20.4%"}, {"smiles": "CC(C)NC(=O)Nc1ccc2c(c1)C(=O)N([C@@H](C)CO)C[C@@H](C)[C@@H](CN(C)S(=O)(=O)c1ccc(F)cc1)OCCCC[C@H](C)O2", "inhibition": "-55.2%"}, {"smiles": "O=C(C1CCC1)N1CCCCN2[C@H](CO)[C@H](c3ccc(-c4cccc(F)c4)cc3)[C@@H]2C1", "inhibition": "99.7% (active)"}, {"smiles": "CC(=O)N1[C@@H](CO)[C@H](c2ccccc2)[C@@H]1CN(C)C(=O)CN1CCOCC1", "inhibition": "50.9%"}, {"smiles": "C[C@@H]1CCCCO[C@H](CN(C)C(=O)Nc2cccc3ccccc23)[C@H](C)CN([C@H](C)CO)C(=O)c2cc(NS(=O)(=O)c3cccs3)ccc2O1", "inhibition": "115% (active)"}, {"smiles": "Cc1noc(C)c1NC(=O)Nc1ccc2c(c1)C(=O)N([C@@H](C)CO)C[C@@H](C)[C@H](CN(C)C(=O)Nc1ccc(C(F)(F)F)cc1)OCCCC[C@@H](C)O2", "inhibition": "27.1%"}, {"smiles": "COc1ccccc1-c1ccc2c(c1)O[C@@H](CN(C)C)[C@H](C)CN([C@H](C)CO)S2(=O)=O", "inhibition": "102% (active)"}, {"smiles": "CCS(=O)(=O)Nc1ccc2c(c1)C(=O)N(C)[C@H]1CC[C@H](CC(=O)N[C@@H]3CCN(Cc4ccccc4)C3)O[C@H]1CO2", "inhibition": "71.7%"}, {"smiles": "CN1C(=O)c2cc(NC(=O)C3CC3)ccc2OC[C@@H]2O[C@@H](CC(=O)NCC3CCCCC3)CC[C@@H]21", "inhibition": "-7.09%"}, {"smiles": "C[C@H](CO)N1C[C@H](C)[C@H](CN(C)S(=O)(=O)c2ccc(F)cc2)OCCCC[C@H](C)Oc2ccc(NS(=O)(=O)c3ccc(Cl)cc3)cc2C1=O", "inhibition": "97.6% (active)"}, {"smiles": "CN1CCCCN2[C@H](CO)[C@H](c3ccc(-c4ccc(F)cc4)cc3)[C@@H]2C1", "inhibition": "14.5%"}, {"smiles": "CC(=O)N1CCCCN2[C@H](CO)[C@H](c3ccc(-c4ccccc4)cc3)[C@@H]2C1", "inhibition": "72.8%"}, {"smiles": "C[C@@H]1CN([C@H](C)CO)C(=O)c2cccc(NS(=O)(=O)c3cn(C)cn3)c2O[C@H]1CN(C)CC1CC1", "inhibition": "27.4%"}, {"smiles": "Cc1ccc(S(=O)(=O)Nc2ccc3c(c2)C(=O)N([C@H](C)CO)C[C@@H](C)[C@@H](CN(C)C(=O)CCC(F)(F)F)OCCCC[C@@H](C)O3)cc1", "inhibition": "47.6%"}, {"smiles": "CN(C)CC(=O)N1CCCCN2[C@@H](CO)[C@H](c3ccc(-c4cccnc4)cc3)[C@@H]2C1", "inhibition": "73.9%"}]}]}
